From PubChem BioAssay
DT40 TDP1 CPT: qHTS for Inhibitors of human tyrosyl-DNA phosphodiesterase 1 (TDP1): qHTS in cells in presence of CPT; chicken DT40 Tdp1-/-;hTDP1 cells + 20 nM CPT, ATP luminescence, 48 h; Potency, µM (doses to about 46.2 µM), most hits filed as inhibitors; 420,000 compounds, 12% hits; AID 686979, 2013; further: nearly all actives have a fitted effect of over 55% in size
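Chicken DT40 Tdp1-/- cells complemented with human TDP1, 400 cells/well, exposed to compounds plus 20 nM camptothecin for at least 48 h at 37 C; viability read as ATP content by CellTiter-Glo luminescence.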
DT40 TDP1 no CPT: qHTS for Inhibitors of human tyrosyl-DNA phosphodiesterase 1 (TDP1): qHTS in cells in absence of CPT | DT40 Tdp1-/- hTDP1 cells, no CPT, ATP luminescence, 48 h | Potency, µM (top dose mostly 46.2 µM), usual class: inhibitors | 420,000 compounds, 15% hits | AID 686978, 2013; further: nearly all actives have a fitted effect of over 55% in size
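Seeded 400 DT40-hTDP1 cells/well (vehicle DMSO, no 20 nM CPT); pinned compounds; ≥48 hr at 37 °C; CellTiter-Glo luminescence as viability measure.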
IL-1B inflam inh: qHTS for Inhibitors of Inflammasome Signaling: IL-1-beta AlphaLISA Primary Screen | activity change, % at 57.5 µM | 360,000 compounds, 4.7% hits | THP-1 LPS/ATP IL-1B secretion, AlphaLISA, 16 h; stronger effect = lower value; in the data active means activity change below about -50%; inconclusive means mostly about -30% to -49%
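Secreted IL-1B measured by AlphaLISA bead assay after 16 h compound exposure of THP-1 cells; compounds (final up to 57.5 uM) added 1 h before LPS (250 ng/mL) and ATP (1.25 mM) stimulation; lower signal means less secretion.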
HT1080 IDH1KD tx: qHTS for induction of synthetic lethality in tumor cells producing 2HG: qHTS for the HT-1080-IDH1KD cell line | Potency, µM (series often up to 46.1 µM), hits mostly cytotoxic | HT-1080 IDH1 knockdown viability, ATP luminescence, 48 h | 360,000 compounds, 2% hits
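Assay cells: HT-1080 with IDH1 knockdown, 750 per well, RPMI/5% FBS. Exposure: 48 h at 37 °C following 2 h pre-incubation. Read: CellTiter-Glo luminescence; fitted concentration-response, curve class assigned.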
HT1080-NT tox: qHTS for induction of synthetic lethality in tumor cells producing 2HG: qHTS for the HT-1080-NT fibrosarcoma cell line; HT-1080-NT fibrosarcoma viability, CellTiter-Glo ATP luminescence, 48 h; Potency, µM (titrated, usually from 46.1 µM), hits mostly cytotoxic; 360,000 compounds, 1.6% hits; AID 686970, 2013;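 further: NT is the 2HG producing partner of a matched IDH1 knockdown line; nearly all actives have a fitted effect of over 55% in size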
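Compounds were tested in concentration-response format on HT-1080-NT cells for 48 hours at 37 degrees C. Cell viability came from CellTiter-Glo luminescence; curves were classified by r2, response magnitude and activity.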
A number is an active result; i = inactive; ? = inconclusive; nt = not tested or not shown; [ ] = remark or other dose. Sampled rows, rich in hits. Any-hit rate of the full collection: about 19%. Unless noted, the call rests on the fitted dose curve; in most records, active means well fitted curve in the direction sought with a large enough effect; inconclusive means small, poorly fitted or top-dose-only effect, or another doubt; inactive means no such curve, though single readings can be large; an effect the other way counts as inactive or inconclusive.

SMILES	DT40 TDP1 CPT	DT40 TDP1 no CPT	IL-1B inflam inh	HT1080 IDH1KD tx	HT1080-NT tox
COc1ccccc1N1CCN(C(CNS(=O)(=O)c2cc(F)ccc2F)c2cccnc2)CC1 (stereo not drawn)	i	i	i	i	i
COc1cc(CNc2ccc3[nH]c(=O)[nH]c3c2)cc(Cl)c1OCc1ccc(F)cc1	18µM	15µM	nt	nt	nt
Cc1nc(Cc2nnc(SC(C)C(=O)Nc3ccccc3)o2)cs1 (stereo not drawn)	i	i	i	i	i
COc1c(S(=O)(=O)N2CCN(C)CC2)ccc(Cl)c1Cl	i	i	i	i	i
COc1ccc(CCN(C)C(=O)c2cc(-c3ccc(C)cc3)nc3ccccc23)cc1OC	?	?	i	i	i
CC(C)CN(CCCNC(=O)c1cc(-c2cccs2)nc2ccccc12)CC(C)C	i	i	nt	nt	nt
Cc1cc(=O)oc(C)c1C(=O)NCCCN1CCN(c2ccccc2F)CC1	i	i	i	?	i[9.24 µM]
CCN(Cc1ccccc1)C(=O)Cn1ncc2c(=O)oc3ccc(C)cc3c21	i	i	nt	nt	nt
CCc1ccc(CN(Cc2ccco2)C(=O)c2ccc(OC)cc2)cc1	?	23µM	nt	nt	nt
O=C(O)c1cccc(-n2c(/C=C/c3ccccc3)nc3ccccc3c2=O)c1	?	?	i	i	i
COc1ccc(-c2nc(S(=O)(=O)c3ccccc3)c(N3CCN(C)CC3)o2)cc1	?	?	?	i	i
COc1ccccc1NS(=O)(=O)c1cc(NC(=O)COc2ccccc2F)ccc1N1CCOCC1	?	?	i	i	i
O=C1c2ccc(Cl)cc2S(=O)(=O)c2cccc(C(=O)N3CCN(c4ccc(Cl)cn4)CC3)c21	13µM	16µM	-93	?	?
S=C(NCCc1ccccc1)N1CCn2cccc2C1c1cccnc1 (stereo not drawn)	?	?	-66	i	i
CCOCCn1ccc2c(OCC(=O)Nc3ccccc3OC)cccc2c1=O	?	?	-60	i	?
Cc1ccc(NCC(=O)N=Nc2c(O)[nH]c3ccc([N+](=O)[O-])cc23)cc1	?	23µM	i	?	?
c1ccc(-c2csc3ncnc(-n4cnc5ccccc54)c23)cc1	?	?	i	i	i
CC1=C(C(=O)N(C(C)C)C(C)C)CC(CC(=O)NCc2cccs2)C(=O)N1Cc1ccc(C(C)(C)C)cc1 (stereo not drawn)	?	23µM	-59	?	?
Cc1ccc([N+](=O)[O-])cc1NC(=O)c1ccc(-c2ccccc2)cc1	i	i	i	i	i
Cc1ccccc1NC(=S)NC(NC(=O)COc1ccccc1)C(Cl)(Cl)Cl (stereo not drawn)	?	?	i	i	i
CC(C)CNS(=O)(=O)c1ccccc1C(=O)N1CCCCC1	i	i	i	i	i
C=CCC[C@@H](Cc1ccc(F)cc1)C(=O)OCCNC(=O)[C@@H](CC=C)CC(=O)N(CCO)Cc1ccccc1	21µM	21µM	-61	i	i
COc1cc(NC(=O)c2cc(-c3cccs3)on2)cc(OC)c1OC	21µM	16µM	i	i	i
c1ccc(Nc2ncnc3ccc(-c4cccnc4)cc23)cc1	?	18µM	nt	nt	nt
O=c1[nH]c2cc3c(cc2cc1C(c1nnnn1Cc1ccccc1)N1CCCc2ccccc21)OCO3 (stereo not drawn)	21µM	23µM	i	?	i[9.24 µM]
COc1cc(OC)cc(C(=O)NC2CCCN(Cc3ccc(Cl)cc3)C2)c1 (stereo not drawn)	?	?	i	i	i
Cc1cccc(NC(=O)/C(C#N)=C/c2ccc[nH]2)c1C	12µM	?	i	i	i
CCCCCCCCN1[C@@H](CC(C)=O)c2cc(C(F)(F)F)ccc2S1(=O)=O	?	13µM	i	i	i
